# Data: PubChem BioAssay (NCI)
# Compounds without any hit were thinned out: in the full panel of roughly 83,000, 20% have a hit.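 In brief: 96-well plates, 48 h treatment, single concentration, percent growth endpoint.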 A number with no mark means an inactive call. Calls of active or inactive are those of the source. Rule for the calls: active = growth percent below 10; inactive = the rest.
# Experiments:
# Assay in all cases: NCI-60 one-dose screen, 48 h (100 = growth as untreated, 0 = no growth, -100 = all killed)
# Settings in all cases: 10 µM unless noted
# DU-145 prostate = tested on: DU-145 prostate
# K-562 leukemia = tested on: K-562 leukemia
# MALME-3M melanoma = tested on: MALME-3M melanoma
# MDA-MB-231 breast = tested on: MDA-MB-231 breast
# RXF 393 renal = tested on: RXF 393 renal
# SF-268 CNS = tested on: SF-268 CNS
# SF-295 CNS = tested on: SF-295 CNS
# SF-539 CNS = tested on: SF-539 CNS
# UACC-257 melanoma = tested on: UACC-257 melanoma
# M14 melanoma = tested on: M14 melanoma
# HCT-15 colon = tested on: HCT-15 colon
# HT29 colon = tested on: HT29 colon
# SNB-75 CNS = tested on: SNB-75 CNS
# SNB-19 CNS = tested on: SNB-19 CNS
# U251 CNS = tested on: U251 CNS
# PC-3 prostate = tested on: PC-3 prostate
# SK-MEL-5 melanoma = tested on: SK-MEL-5 melanoma
# UACC-62 melanoma = tested on: UACC-62 melanoma
# LOX IMVI melanoma = tested on: LOX IMVI melanoma
# SK-MEL-28 melanoma = tested on: SK-MEL-28 melanoma
Compound,growth (DU-145 prostate),growth (K-562 leukemia),growth (MALME-3M melanoma),growth (MDA-MB-231 breast),growth (RXF 393 renal),growth (SF-268 CNS),growth (SF-295 CNS),growth (SF-539 CNS),growth (UACC-257 melanoma),growth (M14 melanoma),growth (HCT-15 colon),growth (HT29 colon),growth (SNB-75 CNS),growth (SNB-19 CNS),growth (U251 CNS),growth (PC-3 prostate),growth (SK-MEL-5 melanoma),growth (UACC-62 melanoma),growth (LOX IMVI melanoma),growth (SK-MEL-28 melanoma)
CCN(CC)S(=O)(=O)c1cccc(-c2ccc3c(NC(=O)C4CC4)n[nH]c3c2)c1,25.4% [6.25 µM],9.65% [6.25 µM] (active),21.1% [6.25 µM],38.5% [6.25 µM],-11.7% [6.25 µM] (active),35.8% [6.25 µM],5.94% [6.25 µM] (active),-2.68% [6.25 µM] (active),21.5% [6.25 µM],8.28% [6.25 µM] (active),23.5% [6.25 µM],3.07% [6.25 µM] (active),-7.53% [6.25 µM] (active),30.6% [6.25 µM],12.1% [6.25 µM],16.9% [6.25 µM],-37.2% [6.25 µM] (active),28.7% [6.25 µM],10.5% [6.25 µM],29.2% [6.25 µM]
Clc1ccc(-c2c3ccc(=[N+]4CCCCC4)cc-3oc3cc(N4CCCCC4)ccc23)cc1,-91.7% (active),-34.1% (active),-76.4% (active),-81.7% (active),-91.2% (active),-89.6% (active),-72.6% (active),-93.4% (active),-78.5% (active),-92.7% (active),-77.1% (active),-82.3% (active),-70.1% (active),-90% (active),-79.6% (active),-71.2% (active),-95.4% (active),-87.1% (active),-70.2% (active),-91.4% (active)
Cc1occc1-c1n[nH]c(=S)n1N1C(=O)CSC1=S,108%,103%,98%,101%,112%,97%,101%,98.5%,109%,102%,101%,105%,80.9%,97%,100%,97.2%,101%,91.4%,94.1%,106%
O=C1OC(c2nc3ccccc3s2)=C/C1=C\c1ccc(O)cc1,111%,102%,100%,87.2%,119%,100%,101%,93%,114%,105%,111%,99.5%,92.7%,97.2%,107%,88.8%,104%,89.1%,94.3%,107%
COc1cc(N=Nc2cc(Cc3ccc(N(C)C)cc3)c(N)cc2N(C)C)c2ncccc2c1,-48.7% (active),-36.8% (active),-17.6% (active),-45.1% (active),-79.7% (active),17.3%,11.8%,-85.8% (active),-33% (active),-15.7% (active),-13.2% (active),-65.4% (active),28.1%,6.94% (active),-54.8% (active),3.89% (active),-13.8% (active),-34% (active),-83.2% (active),15.7%
Cc1cc(NCc2cc(Nc3ccnc4cc(Cl)ccc34)ccc2F)nc(Cl)n1,60%,19.8%,76.8%,43.5%,62.9%,72.2%,34.2%,73.3%,35.7%,38.7%,27%,28.1%,71.5%,58.3%,44.8%,34.9%,3.73% (active),45.2%,34.9%,72.1%
CC(C)CC(NC(=O)CN(Cc1ccccc1)S(C)(=O)=O)C(=O)O (stereo not given),104%,78%,98.8%,111%,80.3%,109%,96.4%,90.9%,103%,97%,101%,97.4%,80%,91.6%,103%,90.1%,95%,89.2%,100%,100%
CC(=O)C(C)Cc1cc2c(cc1C)C(C)(C)CCC2(C)C (stereo not given),107%,105%,99%,109%,104%,100%,102%,102%,79.1%,88.1%,96.7%,93.3%,96.4%,116%,97.1%,77.4%,103%,99.4%,90.7%,106%
